Assay results published in PubChem BioAssay (Tox21).
Values joined by “and” are separate entries in the source; they are usually repeats but may differ in a detail not shown here. Equal values may be shown once. Records with an inconclusive call do not appear. Active and inactive are the calls of the source. Unless noted, the call rests on the fitted dose curve; in most records, active means well fitted curve in the direction sought with a large enough effect in the repeat runs; inconclusive means weak or mixed curves; inactive means no such curve, though single readings can be large; an effect the other way counts as inactive or inconclusive.

Tests used:
[1] = qHTS assay to identify small molecule agonists of the hypoxia (HIF-1) signaling pathway - cell viability counter screen (AID 1224844; calls by dose curve; further: nearly all actives have a fitted effect of over 50% in size)
How it was run: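 Cytotoxicity was measured in parallel with the HRE-driven beta-lactamase readout: after 17 hrs of compound exposure at 37C, HRE-bla ME-180 cells received CellTiter-Glo and luminescence was recorded 30 min later.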

[2] = qHTS assay to identify small molecule agonists of H2AX (AID 1224845; active means well fitted activation curve with a large enough effect in the signal ratio in the repeat runs, not every such curve was filed as active; the % refers to the signal ratio)
How it was run: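 Phospho-H2AX Ser139 measured by HTRF (ex 320 nm; em 665 and 620 nm) after 24 hr antibody incubation. Compounds, 15 concentrations, 0.76% DMSO, were applied to CHO-K1 cells for 3hr at 37C before lysis.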

[3] = qHTS assay to identify small molecule agonists of the hypoxia (HIF-1) signaling pathway (AID 1224846; active means well fitted activation curve with a large enough effect in the signal ratio in the repeat runs, not every such curve was filed as active; the % refers to the signal ratio)
How it was run: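 Compounds from the Tox21 10K library, dissolved in DMSO, are tested for induction of a hypoxia response element–controlled beta-lactamase reporter in ME-180 cells. Exposure lasts 17 hrs at 37C after a 5 hr settling period, followed by CCF4-AM FRET substrate.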

[4] = qHTS assay to identify small molecule agonists of H2AX - cell viability counter screen (AID 1224847; calls by dose curve; further: top concentration of the series differs between compounds; nearly all actives have a fitted effect of over 30% in size)
How it was run: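 We seed wild-type CHO-K1 cells overnight, treat them for 3 hr at 37C with compounds in 15-concentration series, and quantify remaining viability by CellTiter-Glo luminescence.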

[5] = qHTS RealTime-Glo MT Cell Viability Assay in HepG2 cells - 24 hour (AID 1224867); further: nearly all actives have a fitted effect of over 50% in size
How it was run: (§1)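 HepG2 suspension premixed with RealTime-Glo reagents is plated at 600 cells per well and left 5 h at 37 C/5% CO2. Compounds in DMSO then go in, and bioluminescence reflecting viable cell number is recorded over 40 h.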

[6] = qHTS RealTime-Glo MT Cell Viability Assay in HEK293 cells - 32 hour (AID 1224868); further: top concentration of the series differs between compounds; nearly all actives have a fitted effect of over 50% in size
How it was run: (§2)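 Reads taken at 0, 8, 16, 24, 32 and 40 h from the same wells. HEK293 cells (600/well) carried RealTime-Glo reagents from seeding, with compound added after a 5 h settle at 37 C.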

[7] = A CellTox Green Cytotoxicity Assay to monitor cytotoxicity in HEK293 cells - 0 hour (AID 1224869); further: nearly all actives have a fitted effect of over 50% in size
How it was run: (§3)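 Cells (HEK293, 600/well) and dye reagent are dispensed together. After 5 h at 37 C, 23 nL compound is pinned in. Plates stay at 37 C for 40 h with fluorescence read at 0h, 8h, 16h, 24h, 32h and 40h.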

[8] = qHTS RealTime-Glo MT Cell Viability Assay in HepG2 cells - 40 hour (AID 1224870); further: nearly all actives have a fitted effect of over 50% in size
How it was run: (§4)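 Real-time viability: cells seeded at 600 per well together with NanoLuc and cell-permeant prosubstrate, compounds added after 5 h incubation. Luminescence tracked at 0, 8, 16, 24, 32 and 40 h of exposure.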

[9] = A CellTox Green Cytotoxicity Assay to monitor cytotoxicity in HEK293 cells - 40 hour (AID 1224871); further: nearly all actives have a fitted effect of over 45% in size
How it was run: as §3

[10] = qHTS RealTime-Glo MT Cell Viability Assay in HEK293 cells - 16 hour (AID 1224872)
How it was run: as §2

[11] = qHTS RealTime-Glo MT Cell Viability Assay in HEK293 cells - 40 hour (AID 1224874); details: RealTime-Glo luminescence; max response: stronger effect = lower value; further: nearly all actives have a fitted effect of over 50% in size
How it was run: (§5)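 Real-time viability in HEK293: signal arises when living cells convert a prosubstrate for NanoLuc in the medium, so luminescence tracks viable cell number. Compound (23 nL, DMSO) added 5 h post-seeding; kinetic reads at 0–40 h, 37 C.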

[12] = A CellTox Green Cytotoxicity Assay to monitor cytotoxicity in HEK293 cells - 24 hour (AID 1224875); further: series mostly up to about 77 µM; nearly all actives have a fitted effect of over 45% in size
How it was run: as §3

[13] = A CellTox Green Cytotoxicity Assay to monitor cytotoxicity in HepG2 cells - 16 hour (AID 1224876); further: nearly all actives have a fitted effect of over 45% in size
How it was run: (§6)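 Cells and non-lytic dye reagent are dispensed together (600 HepG2 cells/well) and incubated 5 h before DMSO compound transfer. Kinetic fluorescence is then recorded in the same wells during 40 h at 37 C.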

[14] = qHTS RealTime-Glo MT Cell Viability Assay in HepG2 cells - 32 hour (AID 1224877); further: nearly all actives have a fitted effect of over 55% in size
How it was run: as §1

[15] = A CellTox Green Cytotoxicity Assay to monitor cytotoxicity in HepG2 cells - 24 hour (AID 1224878); further: nearly all actives have a fitted effect of over 45% in size
How it was run: as §6

[16] = A CellTox Green Cytotoxicity Assay to monitor cytotoxicity in HepG2 cells - 40 hour (AID 1224879); further: nearly all actives have a fitted effect of over 40% in size
How it was run: as §6

[17] = qHTS RealTime-Glo MT Cell Viability Assay in HEK293 cells - 0 hour (AID 1224880)
How it was run: as §5

[18] = qHTS RealTime-Glo MT Cell Viability Assay in HepG2 cells - 8 hour (AID 1224873); further: nearly all actives have a fitted effect of over 55% in size
How it was run: as §4
On the % scale 0 is the no-effect control and ±100 the full control effect.

C[Si]1(C)O[Si](C)(C)O[Si](C)(C)O[Si](C)(C)O1
inactive: outcome [1] | outcome [2] | outcome [3] | outcome [4] | Potency [5] | Potency [6] | outcome [7] | outcome [8] | Potency [9] | Potency [10] | max response [11] 3.24% and 9.03% | Potency [12] | outcome [13] | outcome [14] | Potency [15] | Potency [16] | outcome [17]

CC1(C)OC[C@@H]2O[C@@]3(C(=O)O)OC(C)(C)O[C@H]3[C@@H]2O1
inactive: outcome [1] | outcome [2] | outcome [3] | outcome [4] | Potency [5] | Potency [6] | outcome [7] | outcome [8] | Potency [9] | Potency [10] | Potency [12] | outcome [13] | outcome [14] | Potency [15] | Potency [16] | outcome [17]

CCCCCCCCCCCC(=O)OC
inactive: outcome [1] | outcome [2] | outcome [3] | outcome [4] | Potency [5] | Potency [6] | outcome [7] | outcome [8] | Potency [9] | Potency [10] | Potency [18] | Potency [12] | outcome [13] | outcome [14] | Potency [15] | Potency [16] | outcome [17]

CCOC(=O)n1ccn(C)c1=S
inactive: outcome [1] | outcome [2] | outcome [3] | outcome [4] | Potency [5] | Potency [6] | outcome [7] | outcome [8] | Potency [9] | Potency [10] | max response [11] 1.12% and 2.41% | Potency [12] | outcome [13] | outcome [14] | Potency [15] | Potency [16] | outcome [17]

Brc1ccc(Br)c(Br)c1
inactive: outcome [1] | outcome [2] | outcome [3] | outcome [4] | Potency [5] | Potency [6] | outcome [7] | Potency [10] | Potency [18] | max response [11] -6.36% and -22.4% | outcome [13] | outcome [14] | Potency [15] | Potency [16] | outcome [17]

O=C(O)/C=C/C(=O)O
inactive: outcome [1] | outcome [2] | outcome [3] | outcome [4] | Potency [5] | Potency [6] | outcome [7] | outcome [8] | Potency [9] | Potency [10] | Potency [18] | max response [11] -4.18% and -12.4% | Potency [12] | outcome [14] | Potency [15] | Potency [16] | outcome [17]

C=C(C)[C@H]1CC=C(C)C(=O)C1
inactive: outcome [1] | outcome [2] | outcome [3] | outcome [4] | Potency [5] | Potency [6] | outcome [7] | Potency [9] | Potency [10] | Potency [18] | max response [11] -1.87% and 0.747% | Potency [12] | outcome [13] | outcome [14] | Potency [15] | Potency [16] | outcome [17]

C=CCCCCCCCCC(=O)O
inactive: outcome [1] | outcome [2] | outcome [3] | outcome [4] | Potency [5] | Potency [6] | outcome [7] | outcome [8] | Potency [9] | Potency [10] | Potency [18] | max response [11] 12.5% and 0.601% | Potency [12] | outcome [14] | Potency [15] | Potency [16] | outcome [17]

CC(C)OP(=O)(CP(=O)(OC(C)C)OC(C)C)OC(C)C
inactive: outcome [1] | outcome [2] | outcome [3] | outcome [4] | Potency [5] | Potency [6] | outcome [7] | outcome [8] | Potency [9] | Potency [10] | Potency [18] | max response [11] 4.3% and 0.573% | Potency [12] | outcome [14] | Potency [15] | Potency [16] | outcome [17]

CCCCCCCCCCCCCCCC(=O)OC(C)C
inactive: outcome [1] | outcome [2] | outcome [3] | outcome [4] | Potency [5] | Potency [6] | outcome [7] | outcome [8] | Potency [9] | Potency [10] | max response [11] 4.79% and -1.72% | Potency [12] | outcome [14] | Potency [15] | Potency [16] | outcome [17]

CCCCCCCO
inactive: outcome [1] | outcome [2] | outcome [3] | outcome [4] | Potency [5] | Potency [6] | outcome [7] | Potency [9] | Potency [10] | Potency [18] | Potency [12] | outcome [13] | outcome [14] | Potency [15] | Potency [16] | outcome [17]

C=CC[N+](C)(C)CC=C
inactive: outcome [1] | outcome [2] | outcome [3] | outcome [4] | Potency [5] | Potency [6] | outcome [7] | Potency [9] | Potency [10] | Potency [18] | Potency [12] | outcome [13] | outcome [14] | Potency [15] | Potency [16] | outcome [17]

C=Cc1ccc(C)cc1
inactive: outcome [1] | outcome [2] | outcome [3] | outcome [4] | Potency [5] | Potency [6] | outcome [7] | outcome [8] | Potency [9] | Potency [10] | max response [11] -4.48% and 7.7% | Potency [12] | outcome [13] | outcome [14] | Potency [15] | Potency [16] | outcome [17]

CC1(C)CC(N)CC(C)(CN)C1 (stereo not given)
inactive: outcome [1] | outcome [2] | outcome [3] | outcome [4] | Potency [5] | Potency [6] | outcome [7] | outcome [8] | Potency [9] | Potency [10] | Potency [12] | outcome [13] | outcome [14] | Potency [15] | Potency [16] | outcome [17]

COC(=O)CCCC(=O)OC
inactive: outcome [1] | outcome [2] | outcome [3] | outcome [4] | Potency [5] | Potency [6] | outcome [7] | Potency [9] | Potency [10] | Potency [18] | max response [11] 4.51% and 15.2% | Potency [12] | outcome [13] | outcome [14] | Potency [15] | Potency [16] | outcome [17]

O=C(O)c1ccccc1C(=O)O
inactive: outcome [1] | outcome [2] | outcome [3] | outcome [4] | Potency [5] | Potency [6] | outcome [7] | outcome [8] | Potency [9] | Potency [10] | Potency [18] | max response [11] -5.44% and 3.46% | Potency [12] | outcome [14] | Potency [15] | Potency [16] | outcome [17]
